PubChem BioAssay AID1159580 (chemical genetic matrix, 2015)
Values joined by “and” are separate entries in the source; they are usually repeats but may differ in a detail not shown here. Equal entries are not always repeated. The whole screen tested about 5,500 compounds, of which about 2,000 (36%) were called active. About 18% were inconclusive and are not listed. Cut-off read from the data, not from the text of the source: active = normalized growth mostly below about 0.91 (no sharp cut-off); inconclusive = no clear call, values can overlap the other calls; inactive = mostly above about 0.92. Some of the results follow.

Experiment: chemical genetic growth profiling, strain panel (AID 1159580);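 note: tested at 20 µM; growth read once vehicle control cultures reached saturation at 30 °C; 1 = growth at the plate median or of vehicle wells; lower values mean less growth of the strain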
Conditions: S. cerevisiae deletion strains, growth OD

Measured: normalized growth

O=C1c2c(O)ccc(O)c2C(=O)c2c(NCCNCCO)ccc(NCCNCCO)c21
active: locus YKL068W, hits give low values 1.06 [resistant] | locus YKL160W, strain elf1, hits give low values 0.858 | locus YKR001C, strain vps1, hits give low values 0.74 | locus YLL001W, strain dnm1, hits give low values 0.727 | locus YLL026W, hits give low values 0.914 | locus YLR027C, strain aat2, hits give low values 0.855 | locus YLR113W, strain HOG1, hits give low values 0.828 | locus YLR221C, strain rsa3, hits give low values 0.865 | locus YLR262C, strain YPT6 (second series), hits give low values 0.443 | locus YLR268W, strain sec22, hits give low values 0.857 | locus YLR320W, strain mms22, hits give low values 0.248 | locus YLR342W, strain FKS1, hits give low values 0.83 | locus YLR370C, strain arc18, hits give low values 0.28 | locus YLR384C, strain iki3, hits give low values 0.745 | locus YML032C, strain rad52, hits give low values 0.19 | locus YML120C, strain ndi1, hits give low values 0.878 | locus YMR058W, strain fet3, hits give low values 0.396 | locus YMR078C, strain ctf18, hits give low values 0.429 | locus YMR231W, strain pep5, hits give low values 0.174 | locus YMR307W, strain GAS1, hits give low values 0.562 and 0.648 | locus YNL071W, strain lat1, hits give low values 1.12 [resistant] | locus YNL183C, strain NPR1, hits give low values 0.815 | locus YNL209W, strain ssb2, hits give low values 0.825 | locus YNL224C, strain SQS1, hits give low values 1.08 [resistant] | locus YNL248C, strain rpa49, hits give low values 0.678 | locus YNL250W, strain rad50, hits give low values 0.181 | locus YNR049C, strain mso1, hits give low values 0.912 | locus YNR052C, strain pop2, hits give low values 0.69 | locus YOL006C, strain TOP1, hits give low values 0.424 | locus YOR001W, strain rrp6, hits give low values 0.681 | locus YOR070C, strain gyp1, hits give low values 0.734 | locus YOR080W, strain dia2, hits give low values 0.447 | locus YOR083W, strain WHI5, hits give low values 0.726 | locus YOR106W, strain vam3, hits give low values 0.363 | locus YOR184W, strain ser1, hits give low values 0.802 | locus YOR270C, strain vph1, hits give low values 0.327 | locus YOR290C, strain snf2, hits give low values 0.653 | locus YPL051W, strain arl3, hits give low values 0.869 | locus YPL055C, strain LGE1, hits give low values 0.868
inactive: locus YJR066W, strain TOR1, hits give low values 0.85 | locus YJR075W, strain HOC1, hits give low values 0.968 | locus YKL009W, strain mrt4, hits give low values 0.925 | locus YKL085W, strain MDH1 (second series), hits give low values 1.05 | locus YKL085W, strain MDH1, hits give low values 1.05 | locus YKL190W, strain CNB1, hits give low values 0.998 | locus YKR026C, strain gcn3, hits give low values 1.04 | locus YKR091W, strain srl3, hits give low values 1.01 | locus YLL041C, strain sdh2, hits give low values 1.01 | locus YLR039C, strain RIC1, hits give low values 0.707 | locus YLR058C, strain SHM2, hits give low values 1.02 | locus YLR102C, strain apc9, hits give low values 1.06 | locus YLR258W, strain gsy2, hits give low values 0.94 | locus YLR262C, strain YPT6, hits give low values 0.711 | locus YLR330W, strain CHS5, hits give low values 1.03 | locus YLR342W, strain FKS1 (second series), hits give low values 0.871 | locus YLR357W, strain rsc2, hits give low values 0.976 | locus YLR371W, strain rom2, hits give low values 1.01 | locus YLR418C, strain cdc73, hits give low values 1.02 | locus YML016C, strain PPZ1, hits give low values 1.03 | locus YML124C, strain tub3, hits give low values 1.05 | locus YMR125W, strain sto1, hits give low values 0.982 | locus YMR129W, hits give low values 0.941 | locus YMR205C, strain PFK2, hits give low values 0.975 | locus YMR223W, strain ubp8, hits give low values 0.91 | locus YMR263W, strain SAP30, hits give low values 0.954 and 1.02 | locus YNL067W, strain RPL9B, hits give low values 0.976 | locus YNL128W, strain TEP1, hits give low values 1.07 | locus YNL175C, strain NOP13, hits give low values 1.07 | locus YNL197C, strain WHI3, hits give low values 1.06 | locus YNL233W, strain BNI4, hits give low values 0.966 | locus YNL271C, strain bni1, hits give low values 0.944 | locus YNL298W, strain CLA4, hits give low values 0.989 | locus YNL307C, strain MCK1, hits give low values 1.08 | locus YNL322C, strain KRE1 (second series), hits give low values 0.933 | locus YNL322C, strain KRE1, hits give low values 1.01 | locus YOL012C, strain htz1 0.838 | locus YOL147C, strain pex11, hits give low values 1.07 | locus YOR061W, strain CKA2, hits give low values 1.01 | locus YOR069W, strain VPS5, hits give low values 1.02 | locus YOR083W, strain WHI5 (second series), hits give low values 1 | locus YOR136W, strain idh2, hits give low values 1.01 | locus YOR144C, strain elg1, hits give low values 0.984 | locus YOR231W, strain MKK1, hits give low values 0.927 | locus YOR265W, strain rbl2, hits give low values 0.932 | locus YOR316C, strain cot1, hits give low values 1.06 | locus YPL078C, strain atp4, hits give low values 0.974 | locus YPL106C, strain sse1, hits give low values 1.07 | locus YPL240C, strain hsp82, hits give low values 1.03 | locus YPL241C, strain CIN2, hits give low values 1.04 | locus YPL256C, strain CLN2, hits give low values 0.959 | locus YPR119W, strain clb2, hits give low values 1.05 | locus YPR141C, strain kar3, hits give low values 1.05 | locus YPR163C, strain tif3, hits give low values 1.03 | locus YPR167C, strain met16, hits give low values 0.993 | strain wtn01, hits give low values 0.963
